Assay outcomes deposited in PubChem by National Center for Advancing Translational Sciences (NCATS).
A selection: hits, their analogues and other compounds. The true share with any hit is near 6%.
HEK293 cAMP cs – qHTS Assay for Agonists of the Thyroid Stimulating Hormone Receptor: Activators of Intracellular cAMP Concentrations in Parental HEK 293 | parental HEK293 CNG cAMP sensor, membrane potential fluorescence | Potency, µM (top dose mostly 57.1 µM), for the others: at the highest dose activation, actives largely listed as activators | 2.5% of 73,000 active; further: % of control where 0% means no effect; nearly all actives have a fitted effect of over 55% in size
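Counterscreen for endogenous-receptor signalling: CNG-channel HEK 293 cells report cAMP rise by membrane depolarization. After 60 min dye equilibration with 100 uM RO 20-1724, compounds incubated 30 min before bottom-read fluorescence at 590 nm.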
ERK AVP block – qHTS Assay for Inhibitors of the ERK Signaling Pathway using a Homogeneous Screening Assay; HEK293-V1b, vasopressin-stimulated pERK AlphaScreen; Potency, µM (series often up to 57.5 µM), without a hit: at the top dose activity, negative = inhibition, most hits filed as inhibitors; 0.99% of 72,000 active; further: on the % scale 0 is the no-effect control and ±100 the full control effect; nearly all actives have a fitted effect of over 55% in size
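HEK293 cells stably expressing V1b receptor, preincubated 30 min at 37 °C with compound, then stimulated 5 min with 25 nM vasopressin. Phospho-ERK by AlphaScreen SureFire after 5 h RT; normalized to DMSO and vasopressin; AC50 by Hill fit.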
TSHR ag – qHTS Assay for Agonists of the Thyroid Stimulating Hormone Receptor; Thyrotropin receptor (Homo sapiens), P16473; HEK293-CNG-TSHR cells (CNG channel as cAMP sensor), membrane potential dye, cAMP; Potency, µM (titrated, usually from 57.1 µM), for inactives: at the highest dose activation, most hits filed as activators; 0.48% of 73,000 active; AID 926, 2007; active means well fitted activation curve with a large enough effect in the main read-out, with a control signal flat, not every such curve was filed as active; inconclusive means small, poorly fitted or top-dose-only effect, or a change in a side signal; inactive means no such curve, though single readings can be large or run the other way; % of control where 0% means no effect;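 further: the control signal comes from parental cells without the receptor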
Target sequence (P16473 whole entry, looked up): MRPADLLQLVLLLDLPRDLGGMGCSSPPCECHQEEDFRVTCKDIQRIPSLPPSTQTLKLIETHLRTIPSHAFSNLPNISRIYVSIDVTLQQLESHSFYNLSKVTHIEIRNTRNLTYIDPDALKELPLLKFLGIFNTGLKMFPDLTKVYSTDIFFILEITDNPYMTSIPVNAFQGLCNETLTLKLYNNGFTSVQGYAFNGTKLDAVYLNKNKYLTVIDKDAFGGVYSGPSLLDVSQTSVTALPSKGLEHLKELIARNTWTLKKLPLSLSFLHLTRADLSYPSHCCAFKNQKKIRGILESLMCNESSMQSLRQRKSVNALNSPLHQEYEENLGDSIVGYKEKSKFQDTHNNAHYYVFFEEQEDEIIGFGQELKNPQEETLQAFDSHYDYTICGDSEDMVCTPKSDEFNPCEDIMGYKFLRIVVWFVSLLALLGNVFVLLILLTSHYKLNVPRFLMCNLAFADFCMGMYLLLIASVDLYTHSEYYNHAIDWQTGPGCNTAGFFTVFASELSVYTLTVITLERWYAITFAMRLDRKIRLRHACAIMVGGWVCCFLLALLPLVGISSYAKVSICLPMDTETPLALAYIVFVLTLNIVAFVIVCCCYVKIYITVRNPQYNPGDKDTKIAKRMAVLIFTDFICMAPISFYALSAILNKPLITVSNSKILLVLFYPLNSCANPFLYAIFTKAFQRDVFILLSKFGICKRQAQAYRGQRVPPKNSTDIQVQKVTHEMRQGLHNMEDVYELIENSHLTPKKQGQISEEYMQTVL
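HEK 293 cells stably expressing TSHR and a cAMP-gated CNG channel; parental CNG-only cells as counterscreen. Cells preloaded 60 min with membrane potential dye plus 100 uM RO 20-1724, then compound 30 min; fluorescence read at 590 nm.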
CRE-bla Fsk – Cell signaling CRE-BLA (Fsk stim); Potency, µM (titrated, usually from 38.2 µM), without a hit: at the highest dose activity change, negative = inhibition, actives largely listed as activators; AID 662, 2007; CHO CRE-bla reporter (cAMP response element driving beta-lactamase), forskolin EC10, beta-lactamase ratio; 2.5% of 71,000 active; active means well fitted activation curve with a large enough effect in the signal ratio, with a control signal flat, not every such curve was filed as active; inconclusive means small, poorly fitted or top-dose-only effect, or effect the other way, or a change in a side signal; the % refers to the signal ratio; further: % of control where 0% means no effect
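Modulation of forskolin signalling: compounds in titration series added with EC10 NKH 477 to CHO cells carrying a CRE-driven beta-lactamase reporter, 3 h, 37C. CCF4 FRET ratio (460/530 nm, ex 405 nm) gives %activity and AC50.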
Starred values were filed as active, the others as inactive; ? = inconclusive; / = no result shown; [ ] = another dose, or the depositor's remark. Unless noted, the call rests on the fitted dose curve; in most records, active means well fitted curve in the direction sought with a large enough effect; inconclusive means small, poorly fitted or top-dose-only effect, or another doubt; inactive means no such curve, though single readings can be large; an effect the other way counts as inactive or inconclusive. Potency means the concentration at half of the fitted maximal effect.

SMILES	HEK293 cAMP cs	ERK AVP block	TSHR ag	CRE-bla Fsk
O=C(O)[C@@H]1[C@@H]2C[C@H]([C@@H](Br)[C@H]2N2C(=O)CCC2=O)[C@@H]1C(=O)O	7%[11.4 µM]	?	-4%[11.4 µM]	11%[7.6 µM]
C=CCOC(=O)C(C(C)=O)C(NC(=O)OC)c1ccco1 (centres undefined)	3%[11.4 µM]	-4%[11.5 µM]	-5%[11.4 µM]	/
CCC(=O)N1CCc2cc(OC)c(OC)cc2C1COc1ccc(C(=O)OC)cc1 (centres undefined)	?	?	?	4µM*
Cc1ccccc1Cn1cnc2c(cnn2C(C)(C)C)c1=O	?	-10%	?	13µM*
O=[N+]([O-])c1ccc(CSCc2ccc(Cl)cc2)cc1	4%[11.4 µM]	18%[11.5 µM]	3%[11.4 µM]	9%[7.6 µM]
COc1cc2cc(C(c3nnnn3C3CCCC3)N(C)C3CCCCC3)c(=O)[nH]c2cc1OC (centres undefined)	?	-3%	?	13µM*
COC(=O)c1ccc(C(NC(=O)OCc2ccccc2)/C(=C/[C@@H](C)C(=O)N(C)Cc2ccccc2)c2cccnc2)cc1 (some centres undefined)	19%	24%	26%	-29%
O=C(NCc1nc2ccccc2[nH]1)c1cccs1	5µM*	/	?	-9%
Cc1nc2cnc(N(C)C)nc2n(C2CC2)c1=O	25%	?	9%	10µM*
Cn1c2ccccc2c2c(C(=O)N3CCN(c4ccccc4)CC3)cn(C3CCCC3)c(=O)c21	2%	-6%	29%	-2%
CCNc1cc2n(c(=O)n1)CCc1cc(OC)c(OC)cc1-2	-1%	-29%	7%	10µM*
Cc1ccc(C2Nc3ccccc3-c3nc4ccccc4n32)o1 (centres undefined)	20µM*	-9%	?	?
CC1CCC2C(=O)N3C(CCC(C)[C@@H]3c3ccc(Br)cc3)C(=O)N2C1c1ccc(Br)cc1 (some centres undefined)	-5%[11.4 µM]	23%[11.5 µM]	-6%[11.4 µM]	/
Cc1nn(C(=O)c2cccnc2)c(C)c1C	6.3µM*	1%	?	-2%
CC(=O)OC[C@@H]1O[C@H](C/C=N\O[C@@H](C)CN2CCCc3nc(C)c(C)cc32)C=C[C@@H]1OC(C)=O	14%[11.4 µM]	-1%[11.5 µM]	1%[11.4 µM]	/
CCOC(=O)C1CCN(C(=O)c2cc3c(-c4ccc(OC)c(OC)c4)nn(C)c3s2)CC1	-8%	?	/	2.5µM*
COc1ccc(Cc2nnc(SCC(=O)c3ccc(OC)cc3)o2)cc1	32µM*	-12%	?	0%
CC1CC(C)CN(c2oc(-c3ccco3)nc2C#N)C1 (centres undefined)	16µM*	?	?	?
O=C(NCCc1cn2ccsc2n1)c1cccs1	11%	/	-2%	13µM*
O=C(NCCCNC(=O)c1cccs1)c1cccs1	1%	5%	4%	-5%
CCOc1ccc(C(=O)OCn2nnc3ccccc3c2=O)cc1OC	4%	11%	-2%[11.4 µM]	?
CN(C)c1ccc(N=Cc2nc(-c3ccccc3)oc2O)cc1	-47%	13µM*	?	-13%
CC1=C(C(=O)OCC2CCCO2)C(c2ccncc2)C2=C(CC(C)(C)CC2=O)N1 (centres undefined)	4µM*	1%	?	?
Cc1ccccc1/C=C\C1=NCCN1	12%	-8%	0.13µM*	-2%
O=C(COc1ccccc1)Nc1nc(-c2cccs2)cs1	25µM*	-17%	?	16%
SMILES	HEK293 cAMP cs	ERK AVP block	TSHR ag	CRE-bla Fsk
CC1(N)CCC(C(C)(C)N)CC1 (centres undefined)	-4%	-2%	2%	-12%
COc1cc2cc(C(=O)Nc3ccccc3)c(N)nc2cc1OC	10%	-18%	/	3.2µM*
COc1ccc(-c2nnc3sc(C(C)N4C(=O)c5ccccc5C4=O)nn23)cc1 (centres undefined)	8%	-10%	28%	10µM*
Cc1cc(=O)[nH]c(SCCOc2ccc(OC(C)C)cc2)n1	2%	-9%	23%	-5%
CCn1c(CCCc2nc3c([nH]2)c(=O)n(C)c(=O)n3C)nc2c1c(=O)n(C)c(=O)n2C	-4%[11.4 µM]	23%[11.5 µM]	-3%[11.4 µM]	18%[7.6 µM]
Cc1nc2cnc(N(C)C)nc2n(C)c1=O	?	16µM*	?	?
Cc1noc(C)c1CSc1nc2ccccc2c(=O)n1-c1ccc(F)cc1F	16µM*	?	?	?
CCCn1c(SCC(=O)N2CCN(c3ccccc3)CC2)nc2ccccc2c1=O	27%	0%	5µM*	?
CCOC(=O)CCN1C(=O)[C@H]2[C@H]3[C@H](O)[C@H](O)C/C(=N/OCC(C)C)[C@@H]3CC[C@@H]2C1=O	0%[11.4 µM]	2%[11.5 µM]	1%[11.4 µM]	/
Nc1nonc1-c1nc2ccccc2n1Cc1ccc(F)cc1Cl	16µM*	22%	?	24%
COc1cccc(OC)c1C(=O)Nn1c(C2CCC2)nc2ccccc2c1=O	25µM*	-26%	?	-1%
CCn1c(SCC(=O)Nc2nc3ccccc3s2)nnc1-c1ccc(OC)cc1	15%	18%	11%	-2%
CCOc1cc(C2NC(=O)NC(C)=C2C(=O)OC(C)CC)cc(Br)c1O (centres undefined)	-2%	-18%	15%	10µM*
CC1CCCN(c2ccc(C(=O)NCc3cccs3)cn2)C1 (centres undefined)	18%	16µM*	-3%	3%
O=C(O)[C@H]1CN(CCCP(=O)(O)O)CCN1	14%	-4%	6%	-17%
Cn1c(CNc2nc3ccccc3n2C)nc2ccccc21	5%	10%	10%	8%
CC(=O)O[C@@]1(C(C)=O)CCC2C3CC(C)C4=CC(=O)CC[C@@]4(C)C3CC[C@]21C (some centres undefined)	/	3%	/	/
CCCCCSc1nc2c(c(=O)[nH]c(=O)n2C)n1CCc1ccccc1	7%	/	7%	2.5µM*
COC(=O)N1CCC[C@@]2(CCN(Cc3nccs3)C2)C1	4%	18%	2%	0%
COc1ccc(C2OC3C(CO)OC(n4cnc5c(=O)[nH]c(N)nc54)C3O2)cc1 (centres undefined)	/	-6%	/	/
COc1ccc2[nH]cc(CCNc3ncncc3-c3ccccc3C(F)(F)F)c2c1	?	-10%	?	18%
Cc1ccc(O)c(-c2cc(C(F)(F)C(F)F)[nH]n2)c1	-1%	-27%	-23%	28%
COC(=O)[C@@]1(Cc2ccc(OC)cc2)[C@H]2c3cc(C(=O)N4CCCC4)n(CCc4ccc(O)c(OC)c4)c3C[C@H]2CN1C(=O)c1ccccc1	?	2%	?	?
O=c1/c(=C/c2ccco2)sc2nc(-c3ccccc3Br)nn12	-29%	15%	-19%	-27%
CCn1cc(C(=O)OCc2ccc(F)cc2)c(=O)c2ccc(C)nc21	12%	-26%	/	13µM*
COc1cccc([C@@H]2Oc3ccc(OC)cc3/C(=N/O[C@@H](C)c3cc(-c4c(C)cc(C)cc4C)no3)[C@@H]2O)c1	-1%[11.4 µM]	12%[11.5 µM]	1%[11.4 µM]	/
